Laboratory results as given in PubChem BioAssay (NCI).
Compounds without any hit were thinned out: in the full panel of roughly 79,000, 15% have a hit. Activity calls are given as the source filed them. No stated cut-off is given here; in the data, active means growth inhibition above about 70%; inactive means the rest.

Tests used:
[1] = NCI Yeast Anticancer Drug Screen. Data for the rad52 strain (AID 147);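 further: 0% = growth of vehicle-treated control cultures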; settings: S. cerevisiae rad52 mutant growth inhibition, hits give high values
Summary of the method: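 Inhibition of yeast growth, referenced to vehicle controls, was the measured output for a strain with defective DNA damage repair.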

[2] = NCI Yeast Anticancer Drug Screen. Data for the wt1 strain (AID 149);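 further: 0% = growth of vehicle-treated wt1 cultures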; settings: S. cerevisiae wt1 strain (SPY 50644) growth inhibition, hits give high values
Summary of the method: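 Using yeast strain wt1, compound-induced growth inhibition was determined against vehicle-treated cultures.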

[3] = NCI Yeast Anticancer Drug Screen. Data for the rad50EPP+ strain (AID 151);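 further: 0% = growth of vehicle-treated control cultures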; settings: S. cerevisiae rad50 mutant strain, hits give high values
Summary of the method: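 Genetically defined yeast (rad50EPP+, DNA damage repair alteration) is grown with compound, and inhibition of growth is expressed relative to vehicle-treated controls.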

[4] = NCI Yeast Anticancer Drug Screen. Data for the rad50 strain (AID 155);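 further: 0% = growth of vehicle-only cultures of the same strain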; settings: S. cerevisiae rad50 strain growth inhibition, hits give high values
Summary of the method: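 Relative growth inhibition (compound vs vehicle) was measured in yeast with a defined repair-gene alteration.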

[5] = NCI Yeast Anticancer Drug Screen. Data for the mec2-1 strain (AID 157); settings: S. cerevisiae mec2-1 strain, hits give high values
Summary of the method: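 Each compound was tested on mec2-1 yeast, a strain altered in DNA damage repair or cell cycle control. Growth inhibition is reported relative to vehicle.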

[6] = NCI Yeast Anticancer Drug Screen. Data for the rad14 strain (AID 159);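 further: 0% = growth of vehicle-treated control cultures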; settings: S. cerevisiae rad14 strain growth inhibition, hits give high values
Summary of the method: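 Screen for anticancer potential: a yeast strain altered in DNA damage repair is grown with compound, and reduced growth is quantified against vehicle controls.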

[7] = NCI Yeast Anticancer Drug Screen. Data for the sgs1 mgt1 strain (AID 161);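 further: 0% = growth of cultures given vehicle only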; settings: S. cerevisiae sgs1 mgt1 strain, hits give high values
Summary of the method: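 Genetically altered yeast, compound exposure, growth inhibition relative to vehicle.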

[8] = NCI Yeast Anticancer Drug Screen. Data for the CLN2oe strain (AID 163);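 further: 0% = growth of vehicle-only control cultures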; settings: S. cerevisiae CLN2oe strain, hits give high values
Summary of the method: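 First, the altered yeast strain was treated with each compound; second, its growth was measured; finally, inhibition was derived by comparison with vehicle controls.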

[9] = NCI Yeast Anticancer Drug Screen. Data for the cln2 rad14 strain (AID 165);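 further: 0% = growth equal to vehicle treated cultures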; settings: S. cerevisiae cln2 rad14 strain, hits give high values
Summary of the method: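 Test compounds were added to cln2 rad14 yeast cultures; inhibition of growth was then determined by comparison with vehicle treatment.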

[10] = NCI Yeast Anticancer Drug Screen. Data for the bub3 strain (AID 167); settings: S. cerevisiae bub3 mutant strain, hits give high values
Summary of the method: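 Screening used yeast with an engineered genetic alteration affecting cell cycle control. Compound-exposed cultures were compared with vehicle cultures, and reduced growth was taken as inhibition.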

[11] = NCI Yeast Anticancer Drug Screen. Data for the wt2 strain (AID 169);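 further: 0% = growth of vehicle-treated yeast cultures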; settings: S. cerevisiae wt2 strain growth inhibition, hits give high values
Summary of the method: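 The panel's yeast strains carry defined changes in DNA repair or cell cycle genes. Each strain is grown with compound, and growth loss is scored relative to vehicle.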

[12] = NCI Yeast Anticancer Drug Screen. Data for the mlh1 strain (AID 171);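 further: 0% = growth of vehicle-treated control cultures of the same strain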; settings: S. cerevisiae mlh1 strain growth inhibition, hits give high values
Summary of the method: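 Inhibition values reflect reduced yeast growth in the presence of compound, referenced to vehicle controls, using a strain chosen for its alteration in DNA repair or cell cycle control.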

[13] = NCI Yeast Anticancer Drug Screen. Data for the sgs1 strain (AID 173);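 further: 0% = growth of vehicle-only control cultures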; settings: S. cerevisiae sgs1 mutant, hits give high values
Summary of the method: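 Vehicle-treated cultures served as reference for growth inhibition of a yeast strain altered in DNA damage repair or cell cycle control after compound exposure.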

[14] = NCI Yeast Anticancer Drug Screen. Data for the mlh1 rad18 strain (AID 175); settings: S. cerevisiae mlh1 rad18 strain growth inhibition, hits give high values
Summary of the method: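 Inhibition values reflect reduced growth of mutant yeast versus vehicle-treated controls following compound exposure; the mutations affect DNA damage repair.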

[15] = NCI Yeast Anticancer Drug Screen. Data for the rad18 strain (AID 177); settings: S. cerevisiae rad18 mutant growth inhibition, hits give high values
Summary of the method: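 Steps: expose repair-mutant yeast to compound; measure growth; express as inhibition relative to vehicle control.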

[16] = NCI Yeast Anticancer Drug Screen. Data for the mgt1 strain (AID 153); settings: S. cerevisiae mgt1 mutant growth inhibition, hits give high values
Summary of the method: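 In the mgt1 strain, test compounds were added and growth inhibition was determined relative to vehicle-treated controls.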

[17] = at 5.0 µM (retest, dose inferred, filed as 0.5)
[18] = at 50.0 µM (retest, dose inferred, filed as 5.0)

Measured: growth inhibition

BrC/C=C/C[P+](c1ccccc1)(c1ccccc1)c1ccccc1
active: [1]; at 11.0 µM 96% | [1]; at 33.0 µM 98% | [1]; at 100.0 µM 99% | [2]; at 11.0 µM 94% | [2]; at 33.0 µM 98% | [2]; at 100.0 µM 98% | [3]; at 100.0 µM 91% | [4]; [17] 79% | [4]; at 11.0 µM 93% | [4]; at 33.0 µM 98% | [4]; [18] 79% | [4]; at 50.0 µM 90% | [4]; at 100.0 µM 98% | [5]; at 11.0 µM 96% | [5]; at 33.0 µM 98% | [5]; at 50.0 µM 92.9% | [5]; at 100.0 µM 99% | [6]; at 11.0 µM 96% | [6]; at 33.0 µM 99% | [6]; at 100.0 µM 99% | [7]; at 50.0 µM 92% | [8]; at 11.0 µM 94% | [8]; at 33.0 µM 98% | [8]; at 100.0 µM 99% | [9]; at 50.0 µM 87.7% | [10]; at 11.0 µM 94% | [10]; at 33.0 µM 98% | [10]; at 50.0 µM 88.7% | [10]; at 100.0 µM 98% | [11]; at 11.0 µM 95% | [11]; at 33.0 µM 98% | [11]; at 100.0 µM 99% | [12]; at 11.0 µM 83% | [12]; at 33.0 µM 98% | [12]; at 100.0 µM 99% | [13]; at 11.0 µM 95% | [13]; at 33.0 µM 98% | [13]; at 100.0 µM 99% | [14]; at 50.0 µM 87.7% | [15]; at 11.0 µM 96% | [15]; at 33.0 µM 98% | [15]; at 100.0 µM 98%
inactive: [1]; at 1.2 µM 8% | [1]; at 3.7 µM 27% | [2]; at 1.2 µM 4% | [2]; at 3.7 µM 9% | [3]; at 1.2 µM -12% | [3]; at 3.7 µM -14% | [3]; at 11.0 µM -8% | [3]; at 33.0 µM 45% | [4]; at 1.2 µM 7% | [4]; at 3.7 µM 13% | [5]; at 1.2 µM 5% | [5]; at 3.7 µM 12% | [5]; [17] 23% | [5]; [18] 23% | [6]; at 1.2 µM 5% | [6]; at 3.7 µM 7% | [7]; [17] 18% | [7]; [18] 18% | [8]; at 1.2 µM -3% | [8]; at 3.7 µM 10% | [9]; [17] 47% | [9]; [18] 47% | [10]; at 1.2 µM -5% | [10]; at 3.7 µM -7% | [10]; [17] 18% | [10]; [18] 18% | [11]; at 1.2 µM 3% | [11]; at 3.7 µM 9% | [12]; at 1.2 µM -5% | [12]; at 3.7 µM 1% | [13]; at 1.2 µM 4% | [13]; at 3.7 µM 10% | [14]; [17] 43% | [14]; [18] 43% | [15]; at 1.2 µM 9% | [15]; at 3.7 µM 33%

Nc1ccc2cc(Br)c3ccccc3c2c1
inactive: [2]; at 1.2 µM 0% | [2]; at 3.7 µM 1% | [2]; at 11.0 µM -2% | [2]; at 33.0 µM -2% | [3]; at 1.2 µM 3% | [3]; at 3.7 µM 5% | [3]; at 11.0 µM 22% | [3]; at 33.0 µM 39% | [3]; at 100.0 µM 26% | [16]; at 1.2 µM -1% | [16]; at 3.7 µM -3% | [16]; at 11.0 µM -1% | [16]; at 33.0 µM -1% | [16]; at 100.0 µM -3% | [4]; at 1.2 µM 0% | [4]; at 3.7 µM 1% | [4]; [17] 5% | [4]; at 11.0 µM 1% | [4]; at 33.0 µM 16% | [4]; [18] 41% | [4]; at 100.0 µM 20% | [5]; at 1.2 µM -3% | [5]; at 3.7 µM -1% | [5]; [17] -18% | [5]; at 11.0 µM 0% | [5]; at 33.0 µM 3% | [5]; [18] 6% | [5]; at 100.0 µM 6% | [6]; at 1.2 µM -1% | [6]; at 3.7 µM 0% | [6]; at 11.0 µM 4% | [6]; at 33.0 µM 8% | [6]; at 100.0 µM 21% | [7]; [17] 13% | [7]; [18] 50% | [8]; at 1.2 µM -2% | [8]; at 3.7 µM -19% | [8]; at 11.0 µM -1% | [8]; at 33.0 µM -4% | [8]; at 100.0 µM -16% | [9]; [17] 15% | [9]; [18] 18% | [9]; at 50.0 µM 40.1% | [10]; at 1.2 µM 0% | [10]; at 3.7 µM 2% | [10]; [17] 10% | [10]; at 11.0 µM 2% | [10]; at 33.0 µM -1% | [10]; [18] 31% | [10]; at 100.0 µM -6% | [11]; at 1.2 µM -1% | [11]; at 3.7 µM 0% | [11]; at 11.0 µM -3% | [11]; at 33.0 µM 2% | [12]; at 1.2 µM -1% | [12]; at 3.7 µM -1% | [12]; at 11.0 µM -1% | [12]; at 33.0 µM 1% | [12]; at 100.0 µM 2% | [13]; at 1.2 µM -2% | [13]; at 3.7 µM -2% | [13]; at 11.0 µM -1% | [13]; at 33.0 µM 4% | [13]; at 100.0 µM 9% | [14]; [17] 28% | [14]; [18] 65% | [15]; at 1.2 µM -3% | [15]; at 3.7 µM -2% | [15]; at 11.0 µM -4% | [15]; at 33.0 µM -1% | [15]; at 100.0 µM -5%
active: [2]; at 100.0 µM 75% | [4]; at 50.0 µM 86.2% | [5]; at 50.0 µM 73.7% | [7]; at 50.0 µM 88.5% | [10]; at 50.0 µM 71.5% | [11]; at 100.0 µM 80% | [14]; at 50.0 µM 90.3%
